# Measurements: PubChem BioAssay (EPA / NIEHS)
# Some structures have more than one record in an assay (separate samples or runs), and their calls can disagree. Active and inactive are the calls of the source. The calls were made as follows: active = hit-call score of the fitted dose curve at least 0.9, where 1 is the maximum; inactive = score below 0.9.
# Assay: ATG_Sox_CIS: Attagene CIS-FACTORIAL HepG2 Assay for human SRY-box transcription factor (SOX) (AID 2282960)
# Details: HepG2 Attagene cis-factorial SOX reporter, mRNA; actives raise or lower the signal
# Protocol: ATG_CIS is a cell-based, multiplexed-readout assay that uses HepG2, a human liver cell line, with measurements taken at 24 hours after chemical dosing in a 24-well plate.ATG_Sox_CIS is one of 52 assay component(s) measured or calculated from the ATG_CIS assay. It is designed to make measurements of mRNA induction, a form of inducible reporter, as detected with fluorescence intensity signals by Reverse transcription polymerase chain reaction (RT-PCR) and Capillary electrophoresis technology.Data from the assay component ATG_Sox_CIS was analyzed into 1 assay endpoint. This assay endpoint, ATG_Sox_CIS, was analyzed with bidirectional fitting relative to DMSO as the negative control and baseline of activity. Using a type of inducible reporter, measures of mRNA for gain or loss-of-signal activity can be used to understand the reporter gene at the transcription factor-level as they relate to the gene SOX1. Furthermore, this assay endpoint can be referred to as a primary readout, because this assay has produced multiple assay endpoints where this one serves a reporter gene function. To generalize the intended target to other relatable targets, this assay endpoint is annotated to the dna binding intended target family, where the subfamily is HMG box protein.
# Human liver HepG2 cells are transiently transfected with multiple reporter transcription units (MRTUs) in 6-well plates using FuGene 6 reagent (Roche; 3 ml FuGene/1 mg DNA). The MRTU constructs are regulated by a cis-regulating element (promoter). […] A major difference between the CIS and TRANS system is that in CIS activities of endogenous TFs are measured, whereas the TRANS assay evaluates changes in activities of exogenous, chimeric NR-Gal4 proteins. […] At the end of 24 hour incubation, total RNA was isolated using TriZol reagent (Invitrogen). The isolated RNA is then reverse-transcribed using oligo(dT) primer and Mo-MLV reverse transcriptase (Invitrogen) with DNAse I (Ambion) treatment for 30 min. The one-tenth of the produced cDNA was amplified by PCR using Taq DNA polymerase (Invitrogen) and two reporter sequence-specific primers. The PCR products were fluorescently labeled by primer extension with 6-arboxyfluorescein (6-FAM) 5'-labeled reporter sequence-specific primer (2 min at 95 C, 20 s at 68 C and 10 min at 72 C) and these products were digested with 5U of HpaI (New England Biolabs) for 2h at 37 C. The fragments were purified using Qiaquick PCR columns (Qiagen), analyzed on an ABI 3130xL genetic analyzer (Applied Biosystems) with peak positions identified by using a set of X-rhodamine (ROX)-labeled MapMarker1000 molecular weight standards (BioVentures). The raw capillary electrophoresis data was processed using Attagraph software (Attagene).
Compound,outcome,AC50
CC(C)(C)OOC(=O)c1ccccc1,inactive,
Cn1cc(-c2ccccc2)c(=O)c(-c2cccc(C(F)(F)F)c2)c1,inactive,
OCCCl,inactive,
Oc1ccc2ccc3cccc4ccc1c2c34,inactive,
CCOc1cccc(C2(N3CCN(c4ccccc4)CC3)CCC(C)CC2)c1 (stereo not given),inactive,
C[C@]12C=CC3=C4CCC(=O)C=C4CC[C@H]3[C@@H]1CC[C@@H]2O,inactive,
C1=Cc2cccc3cccc1c23,inactive,
CCC12COCN1COC2,inactive,
Nc1ccc(Cc2ccc(N)cc2)cc1,inactive,
Clc1ccc(C(c2ccc(Cl)cc2)C(Cl)(Cl)Cl)cc1,inactive,
CC(O)CCO (stereo not given),inactive,
CN(C)[C@@H]1C(=O)C(C(N)=O)=C(O)[C@@]2(O)C(=O)C3=C(O)c4c(O)cccc4[C@@](C)(O)[C@H]3C[C@@H]12,inactive,
Clc1ccc(Cl)c(Cl)c1,inactive,
O=C1CCCO1,inactive,
O=[N+]([O-])C(Br)(CO)CO,,170 µM (active)
[O-][Cl+]O,inactive,
CCN(CC)CCO,inactive,
Cc1cccc(N)c1N,inactive,
O=Cc1ccco1,inactive,
CC(C)(O)c1cnn2c(-c3ccc(F)c(-c4c(F)cccc4C#N)c3)cnc2n1,inactive,

Compound,outcome,AC50
CO[C@@H]1[C@H](OC(=O)NC(=O)CCl)CC[C@]2(CO2)[C@H]1[C@@]1(C)O[C@@H]1CC=C(C)C,inactive,
Cc1ccc(N)cc1,inactive,
CCCCOC(=O)c1ccccc1C(=O)OCc1ccccc1,inactive,
CC(C)(C)OOC(C)(C)CCC(C)(C)OOC(C)(C)C,inactive,
CC(C)COC(=O)c1ccccc1C(=O)OCC(C)C,inactive,
O=P(OCCCl)(OCCCl)OCCCl,inactive,
N#CC(Br)Br,inactive,
CS(=O)(=O)NC(=O)c1cc(Oc2ccc(C(F)(F)F)cc2Cl)ccc1[N+](=O)[O-],inactive,
Brc1ccc(Oc2ccccc2)cc1,inactive,
Cc1cc(N=Nc2ccccc2C)ccc1N,inactive,
CCCCCOC(=O)c1ccccc1C(=O)OCCCCC,inactive,
O=C(Nc1ccccc1)c1ccccc1I,inactive,
Nc1cc(Cl)cc(C(=O)O)c1Cl,inactive,
CCNS(=O)(=O)C(F)(F)C(F)(F)C(F)(F)C(F)(F)C(F)(F)C(F)(F)C(F)(F)C(F)(F)F,inactive,96.5 µM (active)
O=C(N[C@H](c1ccccc1)[C@@H]1CN2CCC1CC2)c1c(Cl)ccc(C(F)(F)F)c1Cl,inactive,
Clc1ccc(C(c2ccc(Cl)cc2)C(Cl)Cl)cc1,inactive,
[As]#[In],inactive,
Cc1ccc(N)c(N)c1,inactive,
ClCCOCCCl,inactive,
